AddAB inh = less growth of phage-infected E. coli with AddAB | E. coli expressing H. pylori AddAB, absorbance growth | inhibition, % at 11.9 µM | hit rate 0.29% among 330,000; in the data active = inhibition above about 12%
E coli growth-1 = blocks Escherichia coli growth. OD600 absorbance (no concentration beside the values). AID 1053175. OD600, 23 h; hits give low values. hit rate 0.21% among 330,000;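 active = OD600 absorbance below the run mean of sample wells minus 3.6 SD, in any replicate, cut at about 0.56 in these data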
phage Ecoli inh = E. coli growth loss with phage present; growth absorbance; inhibition, % at 11.9 µM; hit rate 0.26% among 360,000; AID 651602; in the data active = inhibition above about 11%
E coli growth-2 = bacterial growth inhibition, counter-screen for AddAB inhibitors; E. coli V3065 growth, OD600 absorbance, 18 h; AID 449728; hit rate 0.27% among 330,000; inhibition, % at 11.9 µM;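 active = inhibition above the campaign's mean inhibition across all tested compounds plus 3 SD, cut at about 9.9% in these data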;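 note: uninfected addAB+ strain grown without phage in ampicillin broth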
Tat transport = E. coli Tat transport inhibition | E. coli MC4100 TorA-mCherry Tat export, fluorescence | hit rate 0.036% among 340,000 | inhibition, % at 10 µM;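 active = mean replicate inhibition at least 50% and at least half of replicates individually reaching 50%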;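 note: exported cargo escapes ClpAP degradation while cytoplasmic cargo is degraded and loses fluorescence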
AddAB confirm = growth loss of T4-infected E. coli expressing H. pylori AddAB, confirmed; shares compounds with AddAB inh; E. coli V3065 expressing H. pylori AddAB, T4 phage, OD; T4 phage with gene 2 nonsense mutations; inhibition, % at 11.9 µM; hit rate 64% among 880; AID 488942;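 active = mean inhibition above a set limit taken from the earlier primary screen, cut at about 13% in these data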;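 note: higher means less bacterial growth since AddAB block lets phage replicate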
RecBCD counter = reduces growth of phage-infected RecBCD+ E. coli, AddAB inhibitor counter-screen. shares compounds with AddAB inh. E. coli V66 + mutant T4 phage, OD growth. inhibition, % at 11.9 µM. hit rate 73% among 880;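 active = mean inhibition above the mean of solvent-only control wells plus 3 SD, cut at about 4% in these data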;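 note: optical density read after an 18 h incubation at 37 °C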
Bact viability = reduces bacterial viability, AddAB inhibitor counter-screen; shares compounds with AddAB inh; absorbance (AddAB counterscreen); inhibition, % at 11.9 µM; hit rate 35% among 880; AID 488956; in the data active = inhibition above about 25%
Each line names hits and unclear results; the compound was inactive in the other large screens (follow-up assays come after a bar, where shown). Only some compounds are listed: those with a hit (about 0.5% of all), similar ones and a draw of the others.

CCn1cc(C(=O)NC(C)C)c(=O)c2cc(F)c(N3CCN(C(=O)c4ccco4)CC3)cc21	AddAB inh 89, E coli growth-1 0.087, E coli growth-2 82 | AddAB confirm 99 | RecBCD counter inactive | Bact viability 35
CCn1cc(C(=O)NCc2ccccn2)c(=O)c2cc(F)c(N3CCN(C)CC3)cc21	AddAB inh 98, E coli growth-2 93 (no result: E coli growth-1) | AddAB confirm 99 | RecBCD counter 16 | Bact viability 98
C=CCOC(=O)C1=CC(c2cn(C(C)=O)c3ccccc23)CC(OCc2ccc(CO)cc2)O1 (stereo not given)	none (no result: AddAB inh, phage Ecoli inh, E coli growth-2, Tat transport)
CC1=NN(C(N)=S)C(=O)C1N=Nc1c(Br)cc(Br)cc1Br (stereo not given)	AddAB inh 14, E coli growth-2 14 (no result: E coli growth-1) | AddAB confirm 26 | RecBCD counter 13 | Bact viability 26
O=C(Nc1ccc(N2CCOCC2)cc1)c1ccc([N+](=O)[O-])o1	AddAB inh 16, E coli growth-2 13 | AddAB confirm 69 | RecBCD counter 8.5 | Bact viability inactive
CC1(C)OC(=O)C(=NNc2ccc(O)cc2)C(=O)O1	AddAB inh 15.8 | AddAB confirm 17.0 | RecBCD counter inactive | Bact viability inactive
Cc1ccc(C2=NS(=O)(=O)N(C)C(C(=O)NCc3ccco3)=C2)cc1	AddAB inh 26 | AddAB confirm inactive | RecBCD counter inactive | Bact viability inactive
Cc1ccc(C(=O)Nc2cccc(C(=O)NN=Cc3ccc(F)cc3)c2)cc1	none (no result: AddAB inh, phage Ecoli inh, E coli growth-2, Tat transport)
O=C(NCc1cccnc1)C1CC=CC2CCN(Cc3ccccc3)C(=O)C21 (stereo not given)	none (no result: AddAB inh, phage Ecoli inh, E coli growth-2, Tat transport)
O=C(Nc1ccccc1Cl)c1ccc([N+](=O)[O-])o1	AddAB inh 31, E coli growth-2 24 | AddAB confirm 92 | RecBCD counter 10 | Bact viability 29
COc1ccccc1C(=O)N/C(=C\c1ccccc1)C(=O)NC(C)C(=O)O (stereo not given)	AddAB inh 97, E coli growth-2 72 (no result: E coli growth-1) | AddAB confirm inactive | RecBCD counter inactive | Bact viability inactive
CN=c1c([N+](=O)[O-])nn(-c2ccc3c(c2)OCCO3)n1O	AddAB inh 21, E coli growth-2 19 | AddAB confirm 31 | RecBCD counter 9.9 | Bact viability 31
CCCOc1ccc(C=NNC(=O)c2ccc(Cn3cc([N+](=O)[O-])cn3)o2)cc1	none (no result: AddAB inh, phage Ecoli inh, E coli growth-2, Tat transport)
CC1=NN(C(N)=S)C(=O)C1N=Nc1c(C)cc(C)cc1C (stereo not given)	none
COc1cc(C=C2NC(=O)N(Cc3ccccc3F)C2=O)cc(OC)c1O	none (no result: AddAB inh, phage Ecoli inh, E coli growth-2, Tat transport)
Cc1cccc(N2C(=O)CSC2=NNC(=O)c2ccc(Br)cc2)c1C	none (no result: AddAB inh, phage Ecoli inh, E coli growth-2, Tat transport)
CCn1cc(C(=O)O)c(=O)c2cc(F)c(NN=Cc3ccccc3)cc21	none (no result: AddAB inh, phage Ecoli inh, E coli growth-2, Tat transport)
O=c1c(O)c(-c2ccc(O)c(O)c2)oc2cc(O)cc(O)c12	AddAB inh 13 | AddAB confirm inactive | RecBCD counter inactive | Bact viability inactive
N#Cc1c(NC(=O)c2ccc([N+](=O)[O-])o2)sc2c1CCC2	AddAB inh 16, E coli growth-2 11 | AddAB confirm 64 | RecBCD counter 7.3 | Bact viability inactive
CSc1nnc2n(-c3ccc(C)cc3)c(=O)c3c4c(sc3n12)COC(C(C)C)C4 (stereo not given)	AddAB inh 15 | AddAB confirm inactive | RecBCD counter inactive | Bact viability inactive
NS(=O)(=O)c1ccc(-c2ccc(/C=C3\C(=O)Nc4ccccc43)o2)cc1	none (no result: E coli growth-1, phage Ecoli inh, Tat transport)
COc1cc(/C=C/C(=O)O)ccc1O	none
O=C(NCc1cccnc1)c1ccc([N+](=O)[O-])o1	AddAB inh 17, E coli growth-1 0.5, phage Ecoli inh 17, E coli growth-2 13 | AddAB confirm 71 | RecBCD counter 7.9 | Bact viability inactive
NC1CCN(c2nc3c(cc2F)c(=O)c(C(=O)O)cn3-c2ccc(F)cc2F)C1 (stereo not given)	AddAB inh 100.7, E coli growth-1 0.0705, phage Ecoli inh 101.1, E coli growth-2 102.1, Tat transport 71.6 | AddAB confirm 96.9 | RecBCD counter 99.8 | Bact viability 100.0
O=C(O)[C@H](O)[C@@H](O)C(=O)O	AddAB inh 24.7 | AddAB confirm inactive | RecBCD counter inactive | Bact viability inactive
NC(=O)c1c(NC(=O)c2ccc([N+](=O)[O-])o2)sc2c1CCCC2	AddAB inh 23, E coli growth-2 18 | AddAB confirm 98 | RecBCD counter 8.8 | Bact viability 28
CCCCNC(=O)O[C@@H]1C[C@H]2CCCC(=O)N3CC[C@@H](C1)[C@@H]23	none (no result: E coli growth-1)
Cc1cccc2cc(C#N)c(N3CCC(O)CC3)nc12	AddAB inh 13 | AddAB confirm inactive | RecBCD counter inactive | Bact viability inactive
CC(C)Cc1ccc(CN2CCCC(NC(=O)c3ccoc3)C2)cc1 (stereo not given)	AddAB inh 14, E coli growth-2 13 | AddAB confirm inactive | RecBCD counter 5.4 | Bact viability inactive
COc1ccc(C=NNC(=O)Cc2n[nH]c(=O)[nH]c2=O)cc1	none (no result: AddAB inh, phage Ecoli inh, E coli growth-2, Tat transport)
NC(=NO)c1nc(N2CCCC2)nc(N(c2ccccc2)c2ccccc2)n1	none (no result: AddAB inh, phage Ecoli inh, E coli growth-2, Tat transport)
Nc1nonc1C(=NO)N1CCCC1	none (no result: AddAB inh, phage Ecoli inh, E coli growth-2, Tat transport)
Cc1ccc(S(=O)(=O)NN=C2CC(c3ccccc3)Oc3ccccc32)cc1[N+](=O)[O-] (stereo not given)	none (no result: AddAB inh, phage Ecoli inh, E coli growth-2, Tat transport)
CCOc1ccc(Cn2cc(F)c(=O)[nH]c2=O)cc1	none
CCc1ccc(C(C)NC(=S)NC2CCCCC2)cc1 (stereo not given)	none (no result: AddAB inh, phage Ecoli inh, E coli growth-2)
COC(=O)c1cc(C(=O)OCC(=O)N(C)C2CCS(=O)(=O)C2)cc([N+](=O)[O-])c1 (stereo not given)	AddAB inh 22, E coli growth-2 12 | AddAB confirm inactive | RecBCD counter inactive | Bact viability inactive
CCOC(=O)c1[nH]c2ccccc2c1NC(=O)C(CC)CC	AddAB inh 63, E coli growth-2 11 | AddAB confirm inactive | RecBCD counter inactive | Bact viability inactive
COc1ccc(CCNC(=O)c2ccc(CN3CCC(Cc4ccccc4)CC3)cc2)cc1OC	AddAB inh 13.5 | AddAB confirm inactive | RecBCD counter inactive | Bact viability inactive
COc1nccnc1NS(=O)(=O)c1ccc(NC=C2CCCCC2=O)cc1	none (no result: AddAB inh, phage Ecoli inh, E coli growth-2, Tat transport)
O=C(NN1C(=O)CSC1=S)C(=O)NN1C(=O)CSC1=S	AddAB inh 12, phage Ecoli inh 13, E coli growth-2 12 | AddAB confirm 34 | RecBCD counter 16 | Bact viability 28
COc1cnc(-c2ccccn2)nc1Sc1ccccc1	AddAB inh 14 | AddAB confirm inactive | RecBCD counter inactive | Bact viability inactive

Screening data as filed in PubChem.
